According to PubChem BioAssay (NCI):
About 83,000 compounds went through this panel and 20% of them were active in at least one assay; those are over-represented in the sample as a whole.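 In brief: 96-well plates, 48 h treatment, single concentration, percent growth endpoint.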 Values without a mark were called inactive. The source made the active and inactive calls.

Each compound was assayed on RPMI-8226 leukemia (assay: NCI-60 one-dose screen, 48 h (100 = growth as untreated, 0 = no growth, -100 = all killed)). Details: 10 µM unless noted.
Procedure: Growth inhibition of the RPMI-8226 human tumor cell line is measured as a screen for anti-cancer activity. Cells are grown in 96 well plates and exposed to the test compound for 48 hours. Compounds are tested at a single concentration, which is 10^-5 M for most compounds. The reported endpoint is percent growth (GI% or GIPRCNT), where numbers from 0 - 100% represent growth inhibition, and numbers from -100% - 0 represent cell death. For example, a value of 40 represents 60% growth inhibition. A value of 0 means no net growth occurred over the course of the experiment. A value of -40 indicates 40% of cells at the beginning of the experiment died by the end of the experiment. A value of -100 means all cells are dead at the end of the experiment.
NCI-60 Human Tumor Cell Lines Screen was performed using the standard one-dose NCI protocol, which is described in more detail at https://dtp.cancer.gov/discovery_development/nci-60/default.htm.
Compounds with GIPRCNT values below 10 were considered active. Activity score was based on GIPRCNT using the following formula: […]
Score is 0 for GIPRCNT values of 100 or above, 50 for GIPRCNT values of 0, and 100 for GIPRCNT values of -100.
For `CN1C[C@@H](c2ccc(Cl)cc2)[C@]2(NC(=S)N(c3ccc(F)c(Cl)c3)C2=O)[C@@]12C(=O)NC1C=CC(Cl)=C[C@H]12` (stereo not given in full), the growth was 2.67% (active). Work on `Cc1ccc(NSc2ccccc2[N+](=O)[O-])cc1` yielded a growth of 19.9%. `CN=C1C=CC(=C(c2ccc(N(C)C)cc2)c2ccc(N(C)C)cc2)C=C1` was tested, and the growth was 0.425% (active). `CCC(=O)OC1=C(C)SC2=NC(c3ccc(Cl)c(Cl)c3)=CC(c3cc(OC)c(OC)c(OC)c3)N21` (stereo not given) gave a growth of 95.8%. With `COc1ccc(/C=C2\C=C(c3ccccc3)N(CCc3ccccc3)C2=O)cc1OC` the growth was 70.6%. In the case of `COc1cc2c(cc1OC)-c1ccc3cc4c(cc3c1N(CCN1CCCC1)C2)OCO4`, the growth is reported as -36.2% (active). With `C=C1C(=O)O[C@H]2[C@H]1CC/C(Cn1cc(CNCCc3c[nH]c4ccccc34)nn1)=C\CC[C@@]1(C)O[C@@H]21` the growth was 76.5%. With `COc1cc(/C=C2\C=C(c3ccccc3)N(CCc3ccccc3)C2=O)cc(OC)c1OC` the growth was 83.3%. With `COc1cc2c(c(OC)c1OC)C(=O)/C(=C/c1cc(C)c(O)c(C)c1)S2` the growth was 21.8%. Work on `CC(=O)C(C(C)=O)c1nc2sc3cc(Cl)ccc3n2c(=N)c1C#N` yielded a growth of 60.8%. `Cc1c(C)c2c(c(C)c1NC(=O)/C=C\C(=O)O)CCC(C)(CCCC(C)CCCC(C)CCCC(C)C)O2` (stereo not given) showed a growth of 30.6%. For `COc1ccc(Nc2ncc(Br)c(NCCCNC(=O)C3CCC3)n2)cc1`, the growth was 40.1%. `CCOC(=O)C(=CNc1ccccc1[N+](=O)[O-])C(=O)OCC` showed a growth of 92.6%. `CCCCOC(=O)c1ccc(NC(=O)C(C)N2CCOCC2)cc1` (stereo not given) showed a growth of 88.1%. For `CCOC(=O)C(O)C(O)(c1ccccc1)c1ccccc1` (stereo not given), the growth was 106%. For `Cc1c(Cl)cccc1NS(=O)(=O)c1ccccc1`, the growth was 123%. `Cc1ccc(-n2nnc(C3=NCCc4c3[nH]c3ccc(Cl)cc43)c2C)cc1` showed a growth of 58.6%. `CCn1c(Sc2nnc(NC(C)=O)s2)nc2c1c(=O)n(C)c(=O)n2C` gave a growth of 118%. For `CC(C)n1nc(C#Cc2cccc(NC(=O)c3cccc(C(F)(F)F)c3)c2)c2c(N)ncnc21`, the growth was -11.8% (active). For `COc1cccc(-c2nc3sccn3c2-c2ccnc(NCCNS(=O)(=O)c3c(Cl)cccc3Cl)c2)c1`, the growth was 15.1%. For `CS(=O)(=O)c1ccc(-c2nc3cc(Cl)ccc3n2CC(=O)N/N=C/c2ccc(Cl)cc2)cc1`, the growth was -17.2% (active). In the case of `CCCN1CCN(c2ccc3nc(-c4ccc5nc(-c6cc(OC)c(OC)c(OC)c6)[nH]c5c4)[nH]c3c2)CC1`, the growth is reported as 95.3%. `N#Cc1cccc(-c2nc3ccccn3c2NCCN2CCOCC2)c1` gave a growth of 90.4%. Compound `CCOC(=O)c1c2c(c(C)n1C)-c1nn(Cc3ccc(OC)cc3)cc1CC2` has a growth of 77.8%. With `COc1ccc(-c2cc(-c3cc(OC)ccc3OC)[nH]c(=O)c2C#N)cc1` the growth was 88.6%. Compound `C[C@@H]1CC[C@@H]2[C@@H]1[C@H](OC(=O)c1ccc3ccccc3c1)[C@]1(C3CCCCC3)C[C@@H](OC(=O)CO)[C@@]2(C)O1` has a growth of 31.4%. With `O=C1CSC(c2ccccc2Cl)N1c1nnc(Cn2cnnc2)o1` (stereo not given) the growth was 55.1%. In the case of `C=C1C(=O)O[C@H]2[C@H]1CC/C(Cn1cc(CNCCc3c[nH]c4ccc(Cl)cc34)nn1)=C\CC[C@@]1(C)O[C@@H]21`, the growth is reported as 9.44% (active). `CCCCCCCCc1cc[n+](CC(=O)c2ccc(Br)cc2)cc1` was tested, and the growth was -9.98% (active). Work on `NS(=O)(=O)c1cn(-c2ncnc3nc[nH]c23)ccc1=O` yielded a growth of 74.7%. In the case of `C=C(C)C1CCC(=C)C2CCC3(C)OC12/C=C(/COC(C)=O)CCC3O` (stereo not given), the growth is reported as 235%. Work on `CCN(CC)S(=O)(=O)c1ccc(O)c(NC(=O)c2[nH]c(C)c(C(C)=O)c2CCc2ccc(Cl)cc2)c1` yielded a growth of 28.3%. In the case of `CCOC(=O)c1c(C)[nH]c(C(=O)CCC(=O)OC)c1C`, the growth is reported as 95.8%. Work on `Clc1ccc(-c2nnc(Cn3ccnc3)o2)cc1` yielded a growth of 112%. In the case of `O=C1Nc2ccccc2SC1c1ccccc1Cl` (stereo not given), the growth is reported as 75%. `COc1ccc(O)c(-c2cc(-c3ccccc3)c(C#N)c(=O)[nH]2)c1` was tested, and the growth was 81.2%. `CCOC(=O)c1nnn(-c2ccccc2)c1C1=CN(C)CCC1` was tested, and the growth was 113%. Compound `CN(C)c1ccc(/C=N/NC(=O)COc2cc(=O)n(C)c3ccccc23)cc1` has a growth of 107%. `N#Cc1c(NC(=O)c2ccc(Br)cc2)sc2c1CCCC2` gave a growth of 33.3%. Compound `O=C(O)C1C[C@](O)(c2ccc(F)cc2)[C@@H](c2ccc(F)cc2)O1` (stereo not given in full) has a growth of 69.1%.
